Data: PubChem BioAssay (Tox21)
Records with an inconclusive call do not appear. Activity calls are given as the source filed them. Unless noted, calls come from the whole dose curve; as a rule, active = well fitted curve in the direction sought with a large enough effect in the repeat runs; inconclusive = weak or mixed curves; inactive = no such curve, though single readings can be large; an effect the other way counts as inactive or inconclusive.

What was measured:
[1] = qHTS RealTime-Glo MT Cell Viability Assay in HepG2 cells - 24 hour (AID 1224867); note: nearly all actives have a fitted effect of over 50% in size
Procedure, shortened: (§1)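 Compound treatment began 5 h after plating HepG2 cells (600/well) with NanoLuc luciferase and prosubstrate. Plates stayed at 37 C for 40 h; luminescence was captured at six time points, 0 h through 40 h.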

[2] = qHTS RealTime-Glo MT Cell Viability Assay in HEK293 cells - 32 hour (AID 1224868); note: top concentration of the series differs between compounds; nearly all actives have a fitted effect of over 50% in size
Procedure, shortened: (§2)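 Quantitative high-throughput screen of the Tox21 10K library in HEK293: cells and RealTime-Glo reagents plated together, compound added at 5 h, luminescence monitored through 40 h at 37 C.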

[3] = A CellTox Green Cytotoxicity Assay to monitor cytotoxicity in HEK293 cells - 0 hour (AID 1224869); note: nearly all actives have a fitted effect of over 50% in size
Procedure, shortened: (§3)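 Seeding of HEK293 cells together with cytotoxicity dye preceded a 5 h incubation at 37 C/5% CO2. Test compounds in DMSO were then added and fluorescence monitored across 40 h.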

[4] = qHTS RealTime-Glo MT Cell Viability Assay in HepG2 cells - 40 hour (AID 1224870); note: nearly all actives have a fitted effect of over 50% in size
Procedure, shortened: (§4)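 HepG2 cells (600/well) mixed with RealTime-Glo MT reagent, settled 5 h at 37 C/5% CO2 before compound addition. Nonlytic NanoLuc luminescence from viable-cell prosubstrate reduction read repeatedly during 40 h treatment at 37 C.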

[5] = A CellTox Green Cytotoxicity Assay to monitor cytotoxicity in HEK293 cells - 40 hour (AID 1224871); note: nearly all actives have a fitted effect of over 45% in size
Procedure, shortened: as §3

[6] = qHTS RealTime-Glo MT Cell Viability Assay in HEK293 cells - 16 hour (AID 1224872)
Procedure, shortened: as §2

[7] = qHTS RealTime-Glo MT Cell Viability Assay in HepG2 cells - 8 hour (AID 1224873); note: nearly all actives have a fitted effect of over 55% in size
Procedure, shortened: as §4

[8] = qHTS RealTime-Glo MT Cell Viability Assay in HEK293 cells - 40 hour (AID 1224874); conditions: RealTime-Glo luminescence; max response: active compounds read low; note: nearly all actives have a fitted effect of over 50% in size
Procedure, shortened: (§5)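 Tox21 screen in HEK293 using RealTime-Glo MT chemistry, with cells and reagent co-dispensed. Luminescence proportional to viable cell number was captured at intervals during 40 h compound exposure at 37 C.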

[9] = A CellTox Green Cytotoxicity Assay to monitor cytotoxicity in HEK293 cells - 24 hour (AID 1224875); note: series mostly up to about 77 µM; nearly all actives have a fitted effect of over 45% in size
Procedure, shortened: as §3

[10] = A CellTox Green Cytotoxicity Assay to monitor cytotoxicity in HepG2 cells - 16 hour (AID 1224876); note: nearly all actives have a fitted effect of over 45% in size
Procedure, shortened: (§6)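 Nonlytic assay: viable cells exclude the dye, so fluorescence scales with cell death. HepG2 at 600 cells/well, compounds added after 5 h, signal read across 40 h.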

[11] = qHTS RealTime-Glo MT Cell Viability Assay in HepG2 cells - 32 hour (AID 1224877); note: nearly all actives have a fitted effect of over 55% in size
Procedure, shortened: as §1

[12] = A CellTox Green Cytotoxicity Assay to monitor cytotoxicity in HepG2 cells - 24 hour (AID 1224878); note: nearly all actives have a fitted effect of over 45% in size
Procedure, shortened: as §6

[13] = qHTS RealTime-Glo MT Cell Viability Assay in HEK293 cells - 0 hour (AID 1224880)
Procedure, shortened: as §5

[14] = A CellTox Green Cytotoxicity Assay to monitor cytotoxicity in HEK293 cells - 32 hour (AID 1224881); note: nearly all actives have a fitted effect of over 40% in size
Procedure, shortened: as §3

[15] = A CellTox Green Cytotoxicity Assay to monitor cytotoxicity in HepG2 cells - 0 hour (AID 1224882); note: nearly all actives have a fitted effect of over 35% in size
Procedure, shortened: as §6

[16] = A CellTox Green Cytotoxicity Assay to monitor cytotoxicity in HepG2 cells - 32 hour (AID 1224883); note: nearly all actives have a fitted effect of over 50% in size
Procedure, shortened: as §6

[17] = A CellTox Green Cytotoxicity Assay to monitor cytotoxicity in HEK293 cells - 8 hour (AID 1224884); note: nearly all actives have a fitted effect of over 35% in size
Procedure, shortened: as §3

[18] = qHTS RealTime-Glo MT Cell Viability Assay in HepG2 cells - 16 hour (AID 1224885); note: nearly all actives have a fitted effect of over 50% in size
Procedure, shortened: as §1

[19] = qHTS assay to identify small molecule agonists of the estrogen related receptor (ERR) signaling pathway from Tox21 library (AID 1224849; calls by dose curve; note: nearly all actives have a fitted effect of over 15% in size)
Procedure, shortened: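 Six hours post-seeding at 37 C/5% CO2, ERR cells receive DMSO-solubilised compounds; after 18 h at 37 C, ONE-Glo reagent is applied and luminescence recorded.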

[20] = A CellTox Green Cytotoxicity Assay to monitor cytotoxicity in HepG2 cells - 40 hour (AID 1224879); note: nearly all actives have a fitted effect of over 40% in size
Procedure, shortened: as §6
% is set by controls: 0 for no effect and ±100 for the full control effect.

O=C1OC(=O)c2cc(Oc3ccc4c(c3)C(=O)OC4=O)ccc21
inactive: outcome [1] | Potency [2] | Potency [3] | outcome [4] | Potency [5] | Potency [6] | outcome [7] | max response [8] 3.57% | Potency [9] | Potency [10] | outcome [11] | Potency [12] | outcome [13] | Potency [14] | Potency [15] | Potency [16] | Potency [17] | outcome [18]

CCCCCCCCCCC
inactive: outcome [19] | Potency [2] | outcome [4] | Potency [5] | Potency [6] | outcome [7] | max response [8] -0.764% | Potency [9] | Potency [10] | outcome [11] | Potency [12] | Potency [20] | outcome [13] | Potency [14] | Potency [15] | Potency [16] | Potency [17] | outcome [18]

Oc1ccccc1Cc1ccccc1O
inactive: outcome [19] | Potency [3] | outcome [4] | Potency [5] | Potency [9] | outcome [11] | outcome [13] | Potency [14] | Potency [15] | Potency [17] | outcome [18]

CC(=O)Nc1ccc(C)cc1
inactive: outcome [19] | Potency [2] | Potency [3] | outcome [4] | Potency [5] | Potency [6] | max response [8] -5.67% | Potency [9] | Potency [10] | outcome [11] | Potency [12] | Potency [20] | outcome [13] | Potency [14] | Potency [15] | Potency [16] | Potency [17] | outcome [18]

NS(=O)(=O)c1cc2c(cc1Cl)NC(C(Cl)Cl)NS2(=O)=O (configuration not stated)
inactive: outcome [1] | Potency [2] | Potency [3] | outcome [4] | Potency [5] | Potency [6] | outcome [7] | max response [8] 2.25% | Potency [9] | Potency [10] | outcome [11] | Potency [12] | Potency [20] | outcome [13] | Potency [14] | Potency [15] | Potency [16] | Potency [17] | outcome [18]

C=C[Si](C)(C)O[Si](C)(C)C=C
inactive: outcome [1] | Potency [2] | Potency [3] | outcome [4] | Potency [5] | Potency [6] | outcome [7] | max response [8] -1.44% | Potency [9] | Potency [10] | outcome [11] | Potency [12] | outcome [13] | Potency [14] | Potency [15] | Potency [16] | Potency [17]

CC(C)COC(=O)CCCCC(=O)OCC(C)C
inactive: outcome [1] | Potency [2] | Potency [3] | outcome [4] | Potency [5] | Potency [6] | outcome [7] | max response [8] -8.63% | Potency [9] | Potency [10] | outcome [11] | Potency [12] | outcome [13] | Potency [14] | Potency [15] | Potency [16] | Potency [17] | outcome [18]

Cc1ccccc1OCC1CO1 (configuration not stated)
inactive: outcome [19] | Potency [2] | Potency [3] | outcome [4] | Potency [5] | Potency [6] | outcome [7] | max response [8] -1.66% | Potency [9] | outcome [11] | Potency [12] | Potency [20] | outcome [13] | Potency [14] | Potency [16] | Potency [17] | outcome [18]

O=C(Oc1ccccc1C(=O)O)c1ccccc1O
inactive: outcome [19] | Potency [2] | Potency [3] | outcome [4] | Potency [5] | Potency [6] | outcome [7] | max response [8] 4.65% | Potency [9] | Potency [10] | outcome [11] | Potency [12] | Potency [20] | outcome [13] | Potency [14] | Potency [15] | Potency [16] | Potency [17] | outcome [18]

CCC(=O)OCCC(C)CCC=C(C)C (configuration not stated)
inactive: outcome [1] | Potency [2] | Potency [3] | outcome [4] | Potency [5] | Potency [6] | outcome [7] | max response [8] -5.38% | Potency [9] | Potency [10] | outcome [11] | Potency [12] | Potency [20] | outcome [13] | Potency [14] | Potency [16] | Potency [17] | outcome [18]

O=C(O)C(=O)Nc1cccc(-c2nn[nH]n2)c1
inactive: outcome [1] | Potency [2] | Potency [3] | outcome [4] | Potency [5] | Potency [6] | outcome [7] | max response [8] 0.908% | Potency [9] | Potency [10] | outcome [11] | Potency [12] | Potency [20] | outcome [13] | Potency [14] | Potency [16] | Potency [17] | outcome [18]

CCN(Cc1cccc(S(=O)(=O)O)c1)c1ccccc1
inactive: outcome [1] | Potency [2] | Potency [3] | outcome [4] | Potency [5] | Potency [6] | outcome [7] | max response [8] 0.413% | Potency [9] | Potency [10] | outcome [11] | Potency [12] | Potency [20] | outcome [13] | Potency [14] | Potency [15] | Potency [16] | Potency [17] | outcome [18]

O=C1NC2NC(=O)NC2N1 (configuration not stated)
inactive: outcome [1] | Potency [2] | Potency [3] | outcome [4] | Potency [5] | Potency [6] | outcome [7] | max response [8] 1.34% | Potency [9] | Potency [10] | outcome [11] | Potency [12] | Potency [20] | outcome [13] | Potency [14] | Potency [16] | Potency [17] | outcome [18]

CC(=O)OC(C)(C)Cc1ccccc1
inactive: outcome [1] | Potency [2] | Potency [3] | outcome [4] | Potency [5] | Potency [6] | outcome [7] | max response [8] 6.53% | Potency [9] | Potency [10] | outcome [11] | Potency [12] | Potency [20] | outcome [13] | Potency [14] | Potency [16] | Potency [17] | outcome [18]

O=CN1CCOCC1
inactive: outcome [19] | Potency [2] | outcome [4] | Potency [5] | Potency [6] | max response [8] 10.7% | Potency [9] | outcome [11] | Potency [12] | Potency [20] | outcome [13] | Potency [14] | Potency [15] | Potency [16] | Potency [17] | outcome [18]
